Laboratory results: ChEMBL document CHEMBL1961873, “Compounds: GSK PKIS; Assays: Nanosyn kinase panel” (2012)

Legend:
[1] = target: MAP/microtubule affinity-regulating kinase 3 (Homo sapiens) (UniProt P27448); settings: at 1 µM;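 note: reported values are averaged percent inhibition of MARK3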
[2] = target: T1, MAP/microtubule affinity-regulating kinase 4 (Homo sapiens) (UniProt Q96L34); settings: at 0.1 µM
T1 sequence (whole entry): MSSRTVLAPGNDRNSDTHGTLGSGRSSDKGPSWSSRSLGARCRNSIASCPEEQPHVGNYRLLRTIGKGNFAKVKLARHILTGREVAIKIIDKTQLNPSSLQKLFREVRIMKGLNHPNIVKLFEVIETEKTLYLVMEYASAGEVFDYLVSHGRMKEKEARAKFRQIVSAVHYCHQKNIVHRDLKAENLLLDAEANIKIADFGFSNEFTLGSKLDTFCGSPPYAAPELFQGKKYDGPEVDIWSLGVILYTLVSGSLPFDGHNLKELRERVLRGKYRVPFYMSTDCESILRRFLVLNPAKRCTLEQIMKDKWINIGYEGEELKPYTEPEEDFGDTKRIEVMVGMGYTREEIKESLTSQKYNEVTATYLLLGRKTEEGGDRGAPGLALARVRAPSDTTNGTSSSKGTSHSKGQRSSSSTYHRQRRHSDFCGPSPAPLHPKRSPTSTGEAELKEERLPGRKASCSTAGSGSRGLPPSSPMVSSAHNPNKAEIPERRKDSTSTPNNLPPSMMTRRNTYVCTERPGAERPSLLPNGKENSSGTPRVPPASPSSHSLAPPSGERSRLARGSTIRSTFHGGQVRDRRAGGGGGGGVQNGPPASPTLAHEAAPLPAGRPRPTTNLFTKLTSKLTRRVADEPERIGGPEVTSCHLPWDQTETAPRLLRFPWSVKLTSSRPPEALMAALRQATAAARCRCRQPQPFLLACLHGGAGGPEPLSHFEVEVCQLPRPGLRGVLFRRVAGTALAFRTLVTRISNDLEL

[3] = target: T1, MAP/microtubule affinity-regulating kinase 4 (Homo sapiens); settings: at 1 µM
[4] = target: Maternal embryonic leucine zipper kinase (Homo sapiens) (UniProt Q14680); settings: at 0.1 µM
Sequence of Maternal embryonic leucine zipper kinase (Homo sapiens) (Q14680 whole entry, looked up): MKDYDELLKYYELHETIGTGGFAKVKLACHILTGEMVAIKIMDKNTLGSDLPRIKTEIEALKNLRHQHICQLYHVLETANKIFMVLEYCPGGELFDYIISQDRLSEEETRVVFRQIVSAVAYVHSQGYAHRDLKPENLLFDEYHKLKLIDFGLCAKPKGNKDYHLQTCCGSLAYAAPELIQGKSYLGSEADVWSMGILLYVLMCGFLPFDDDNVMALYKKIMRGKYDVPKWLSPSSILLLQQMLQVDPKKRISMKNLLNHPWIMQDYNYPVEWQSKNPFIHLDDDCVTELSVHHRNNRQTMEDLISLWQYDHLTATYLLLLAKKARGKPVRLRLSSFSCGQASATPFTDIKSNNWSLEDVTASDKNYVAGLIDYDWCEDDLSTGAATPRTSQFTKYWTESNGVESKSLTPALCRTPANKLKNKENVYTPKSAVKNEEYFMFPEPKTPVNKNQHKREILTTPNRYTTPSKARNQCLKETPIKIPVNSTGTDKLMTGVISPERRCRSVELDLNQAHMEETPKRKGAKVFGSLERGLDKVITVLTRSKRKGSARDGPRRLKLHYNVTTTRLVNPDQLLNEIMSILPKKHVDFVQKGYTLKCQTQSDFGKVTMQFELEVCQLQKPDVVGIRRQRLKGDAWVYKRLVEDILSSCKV

[5] = target: Maternal embryonic leucine zipper kinase (Homo sapiens) (UniProt Q14680); settings: at 1 µM
[6] = target: MAP kinase-interacting serine/threonine-protein kinase 1 (Homo sapiens) (UniProt Q9BUB5); settings: at 0.1 µM
Sequence of MAP kinase-interacting serine/threonine-protein kinase 1 (Homo sapiens) (Q9BUB5 whole entry, looked up): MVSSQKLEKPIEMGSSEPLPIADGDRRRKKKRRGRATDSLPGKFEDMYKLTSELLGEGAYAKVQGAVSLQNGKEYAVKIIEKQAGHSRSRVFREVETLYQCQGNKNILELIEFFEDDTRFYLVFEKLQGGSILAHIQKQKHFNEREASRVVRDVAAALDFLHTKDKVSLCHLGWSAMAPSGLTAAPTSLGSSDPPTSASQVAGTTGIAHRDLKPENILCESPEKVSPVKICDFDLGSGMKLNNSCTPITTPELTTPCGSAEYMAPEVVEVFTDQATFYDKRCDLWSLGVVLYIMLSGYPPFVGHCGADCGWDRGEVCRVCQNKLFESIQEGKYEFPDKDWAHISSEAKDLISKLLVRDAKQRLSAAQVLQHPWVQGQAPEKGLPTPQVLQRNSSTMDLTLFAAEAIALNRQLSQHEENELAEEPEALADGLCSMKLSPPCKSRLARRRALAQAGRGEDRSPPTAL

[7] = target: MAP kinase-interacting serine/threonine-protein kinase 1 (Homo sapiens) (UniProt Q9BUB5); settings: at 1 µM
[8] = target: MAP kinase-interacting serine/threonine-protein kinase 2 (Homo sapiens) (UniProt Q9HBH9); settings: at 0.1 µM
Sequence of MAP kinase-interacting serine/threonine-protein kinase 2 (Homo sapiens) (Q9HBH9 whole entry, looked up): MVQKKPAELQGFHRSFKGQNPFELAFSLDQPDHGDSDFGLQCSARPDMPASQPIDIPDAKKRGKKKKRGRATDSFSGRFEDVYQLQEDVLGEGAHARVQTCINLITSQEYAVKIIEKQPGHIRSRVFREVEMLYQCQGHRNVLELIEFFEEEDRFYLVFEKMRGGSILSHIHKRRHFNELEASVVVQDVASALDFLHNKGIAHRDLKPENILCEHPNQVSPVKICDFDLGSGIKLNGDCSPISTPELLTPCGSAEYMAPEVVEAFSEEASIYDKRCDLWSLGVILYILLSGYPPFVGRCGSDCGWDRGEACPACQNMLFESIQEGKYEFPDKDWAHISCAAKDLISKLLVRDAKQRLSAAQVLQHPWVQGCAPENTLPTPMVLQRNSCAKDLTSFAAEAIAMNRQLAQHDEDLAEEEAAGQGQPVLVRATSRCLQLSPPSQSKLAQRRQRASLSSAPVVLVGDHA

[9] = target: MAP kinase-interacting serine/threonine-protein kinase 2 (Homo sapiens) (UniProt Q9HBH9); settings: at 1 µM
[10] = target: Serine/threonine-protein kinase MARK2 (Homo sapiens) (UniProt Q7KZI7); settings: at 0.1 µM;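 note: mean percent inhibition of PAR-1Balpha kinase activity, reported from the GSK PKIS screen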
Sequence of Serine/threonine-protein kinase MARK2 (Homo sapiens) (Q7KZI7 whole entry): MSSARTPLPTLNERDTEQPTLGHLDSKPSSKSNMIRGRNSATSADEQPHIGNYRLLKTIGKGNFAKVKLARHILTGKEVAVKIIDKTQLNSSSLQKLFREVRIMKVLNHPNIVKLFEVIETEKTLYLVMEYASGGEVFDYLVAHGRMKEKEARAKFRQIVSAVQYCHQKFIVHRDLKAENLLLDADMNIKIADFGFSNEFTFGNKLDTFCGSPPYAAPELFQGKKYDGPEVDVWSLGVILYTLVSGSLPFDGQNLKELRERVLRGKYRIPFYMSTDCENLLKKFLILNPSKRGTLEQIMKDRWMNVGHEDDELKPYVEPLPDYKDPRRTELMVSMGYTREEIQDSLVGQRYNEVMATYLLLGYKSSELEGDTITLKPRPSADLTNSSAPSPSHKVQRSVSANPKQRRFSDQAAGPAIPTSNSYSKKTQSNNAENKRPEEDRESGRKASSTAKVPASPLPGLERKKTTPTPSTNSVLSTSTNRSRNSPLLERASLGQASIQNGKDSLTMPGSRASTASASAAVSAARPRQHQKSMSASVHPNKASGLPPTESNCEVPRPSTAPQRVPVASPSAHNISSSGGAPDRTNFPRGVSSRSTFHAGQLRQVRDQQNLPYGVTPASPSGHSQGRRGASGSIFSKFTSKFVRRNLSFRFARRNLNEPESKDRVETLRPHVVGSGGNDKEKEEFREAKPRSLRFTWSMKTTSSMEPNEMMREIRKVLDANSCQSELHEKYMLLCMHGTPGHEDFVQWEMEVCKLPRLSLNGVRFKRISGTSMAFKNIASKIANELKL

Sequence of MAP/microtubule affinity-regulating kinase 3 (Homo sapiens) (P27448 whole entry, looked up): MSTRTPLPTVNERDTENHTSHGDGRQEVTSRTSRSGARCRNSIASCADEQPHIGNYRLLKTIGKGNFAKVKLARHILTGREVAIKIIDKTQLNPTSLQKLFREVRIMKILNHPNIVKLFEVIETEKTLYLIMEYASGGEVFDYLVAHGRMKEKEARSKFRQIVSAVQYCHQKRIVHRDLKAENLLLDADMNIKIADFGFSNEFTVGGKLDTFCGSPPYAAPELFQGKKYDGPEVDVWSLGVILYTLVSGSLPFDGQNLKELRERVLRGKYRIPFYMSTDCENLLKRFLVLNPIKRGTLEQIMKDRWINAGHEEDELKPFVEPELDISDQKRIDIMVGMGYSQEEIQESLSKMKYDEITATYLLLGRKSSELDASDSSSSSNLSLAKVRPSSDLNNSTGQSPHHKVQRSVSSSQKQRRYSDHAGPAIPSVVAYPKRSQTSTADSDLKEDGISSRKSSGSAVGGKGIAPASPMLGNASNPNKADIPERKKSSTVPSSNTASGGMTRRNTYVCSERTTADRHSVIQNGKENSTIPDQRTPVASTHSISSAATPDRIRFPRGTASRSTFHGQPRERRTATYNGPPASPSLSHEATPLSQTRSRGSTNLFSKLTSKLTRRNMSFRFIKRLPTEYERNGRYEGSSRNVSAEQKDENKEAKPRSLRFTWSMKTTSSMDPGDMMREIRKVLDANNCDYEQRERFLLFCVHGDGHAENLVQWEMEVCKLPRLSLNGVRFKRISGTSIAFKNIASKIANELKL

Row | Structure (SMILES) | inhibition [1] | inhibition [2] | inhibition [3] | inhibition [4] | inhibition [5] | inhibition [6] | inhibition [7] | inhibition [8] | inhibition [9] | inhibition [10]
1 | COc1cc(/C=N/Nc2ncnc3c2cnn3C(C)C)ccc1O | 0.41% | 0.37% | 4.17% | 26.7% | 80.3% | 1.07% | 5.78% | 1.33% | 2.77% | -0.89%
2 | Nc1nccc(-c2c(-c3ccc(F)cc3)ncn2CCCN2CCOCC2)n1 | 8.72% | 1.4% | 1.82% | 9.7% | 2.83% | 2.6% | 7.69% | 1.53% | 0.94% | 3.08%
3 | COc1cc2ncn(-c3cc(OCc4ccccc4S(C)(=O)=O)c(C#N)s3)c2cc1OC | 88.3% | 34.9% | 76.6% | 1.64% | 8.3% | 11.7% | 47.7% | 41.8% | 76.8% | 25.9%
4 | NS(=O)(=O)c1ccc(-c2cc3ccncc3cc2OCc2ccccc2)cc1 | 0.1% | 0.25% | 1.99% | 1.24% | 3.87% | 4.45% | 17.7% | 4.29% | 26.4% | -2.14%
5 | CN(C)c1cc2c(Nc3ccc4c(cnn4Cc4ccccc4)c3)ncnc2cn1 | -0.35% | 1.14% | 1.04% | 2.68% | 2.1% | 3.47% | 19.4% | 3.73% | 23% | 0.19%
6 | Cc1nc(-c2ccccc2)n2nc(NCCCN3CCOCC3)ncc12 | 4.15% | 1.2% | 2.72% | 1.4% | 1.29% | 2.43% | 4.9% | 1.85% | 3.34% | -0.89%
7 | C[C@@H](Oc1cc(-n2cnc3ccc(OC[C@@H](O)CO)cc32)sc1C(N)=O)c1ccccc1Cl | 5.81% | 1.02% | 5.24% | -2.58% | 3.21% | -0.74% | 2.69% | 0.15% | 2.94% | -0.27%
8 | Cc1ccc(Nc2ccnc(Nc3cccc(C(N)=O)c3)n2)cc1O | 12.5% | 1.68% | 6.22% | 2.96% | 7.7% | 2.87% | 13.4% | 2.08% | 16.7% | 0.4%
9 | CS(=O)(=O)Nc1cccc(-c2ccc3c(NC(=O)C4CC4)n[nH]c3c2)c1 | 6.61% | 1.87% | 3.42% | 0.93% | 4.3% | 2.34% | 13.5% | 0.41% | 3.39% | -1.45%
10 | Cc1ccc2c(c1)/C(=N/Nc1ccc(S(N)(=O)=O)cc1)C(=O)N2 | 3.82% | 1.51% | 7.46% | -0.41% | 6.27% | 0.02% | 0.54% | -0.44% | 0% | -0.42%
11 | C[C@@H](Oc1cc(-n2cnc3ccc(OCC4CCN(C)CC4)cc32)sc1C(N)=O)c1ccccc1C(F)(F)F | 57.6% | 8.72% | 49.9% | 0.09% | 22% | 0.35% | 1.61% | 1.1% | 4.25% | 8.53%
12 | CCn1c(-c2nonc2N)nc2c(C#CC(C)(C)O)nc(OCCNC)cc21 | 11.6% | 2.05% | 7.52% | 17.5% | 81.1% | 1.63% | 3.44% | 0.5% | 1.12% | 1.74%
13 | CCn1c(-c2nonc2N)nc2ccc(F)cc21 | 3.73% | 2.45% | 1.33% | 1.93% | 8.51% | 3.42% | 9.46% | 2.9% | 9.38% | 2.57%
14 | NS(=O)(=O)c1ccc(Nc2cc(-c3cccc(O)c3)n[nH]2)cc1 | 32.5% | 3.4% | 9.85% | 4.37% | 7.45% | 3.01% | 7.14% | 0.45% | 5.79% | 1.86%
15 | Nc1nccc(-c2c(-c3ccc(F)cc3)nn3cc(C(F)(F)F)ccc23)n1 | -0.99% | -0.15% | -0.03% | 0.66% | -0.87% | 1.92% | 3.98% | 0.49% | 2.23% | -2.12%
16 | Nc1nccc(C#Cc2cncnc2Nc2ccc(OCc3cccc(F)c3)c(Cl)c2)n1 | 11.2% | 3.04% | 7.4% | 2.92% | 5.11% | 3.59% | 14% | 2.98% | 8.39% | 1.67%
